Records with an inconclusive call do not appear. Entries that show only a call come without a potency. Activity calls are given as the source filed them. Calls follow the shape of the full dose curve.

These results are taken from PubChem BioAssay (Tox21).
Potency is read from the fitted curve at half-maximal effect.

This assay can be described thus: qHTS assay for small molecule agonists of the p53 signaling pathway - cell viability (AID 651633). Also: nearly all actives have a fitted effect of over 30% in size. The conditions noted are these: p53RE-bla HCT-116 viability, ATP luminescence, 16 h; series mostly up to 83.3 µM. The source says:
National Center for Advancing Translational Sciences [NCATS]
NIH Chemical Genomics Center [NCGC]
U.S. Environmental Protection Agency [EPA]
National Institutes of Environmental Health Sciences [NIEHS]
National Toxicology Program [NTP]
U.S. Food and Drug Administration [FDA]
p53, a tumor suppressor protein, is activated following cellular insult, including DNA damage and other cellular stresses. The activation of p53 regulates cell fate by inducing DNA repair, cell cycle arrest, apoptosis, or cellular senescence. The activation of p53, therefore, is a good indicator of DNA damage and other cellular stresses. […] The activation of the reporter gene under culture conditions can be detected by fluorescence intensity. This cell line was used to screen the Tox21 compound library in a 1536-well plate format and to identify agonists that activate the p53 signaling pathway.
Tox21 Assay Protocol Summary:
The p53RE-bla cells were dispensed at 4,000 cells/5 ul/well in 1536-well black wall/clear bottom plates using a Multidrop dispenser. After the assay plates were incubated at a 37 C/5% CO2 incubator for 5 hours, 23 nL of compounds dissolved in DMSO, positive controls or DMSO only was transferred to the assay plate by a pin tool. The plates were incubated at 37 C for 16 hours. After 1 uL of LiveBLAzerTM B/G FRET substrate was added using a Flying Reagent Dispenser, the plates were incubated at room temperature for 2 hours, and fluorescence intensity was measured by an Envision plate reader.
For cell viability readout that measures cytotoxicity, 4 ul/well of CellTiter-Glo reagent was added into the assay plates using a Flying Reagent Dispenser. After 30 min incubation at room temperature, the luminescence intensity in the plates was measured using a ViewLux plate reader.
On to `OCCN1CCN(CCO)CC1`, for which the Potency result is “inactive”. `O=c1oc2c(O)c(O)cc3c(=O)oc4c(O)c(O)cc1c4c23`: the Potency entry is “inactive”.

On to `CN1CCN(c2c(F)cc3c(=O)c(C(=O)O)cn4c3c2SCC4)CC1`, for which the Potency result was “inactive”. Consider `CC(=O)N[C@@H](CC(C)C)C(=O)O`, for which the Potency entry was “inactive”. For `CCC(=O)Nc1ccc(O)cc1` the value was “inactive”.

With `O=C1CCCCCCCCCCC(=O)OCCO1`, the Potency is 54.5 µM (active). For `CCOC(=O)CS` the value was “inactive”; for `COC(=O)C(C)O` (stereo not given), “inactive”; for `OCCN(CCO)CCN(CCO)CCO`, “inactive”. The result for `CC(C)(C)c1cccc(O)c1` reads “inactive”; that for `C[C@]12CCC(=O)C=C1CC[C@@H]1[C@@H]2CC[C@@]2(C)[C@H]1CC[C@]2(O)C(=O)CO`, “inactive”. Turning to `C1CCOC1`, the Potency entry was “inactive”. For `CCOc1ccc2nc(N)sc2c1` the value was “inactive”. Consider `CCCC1CCC(=O)O1` (stereo not given), for which the Potency result was “inactive”. With `O=C(O[C@@H](C(=O)O)[C@@H](OC(=O)c1ccccc1)C(=O)O)c1ccccc1`, the Potency entry is “inactive”. Turning to `CCCCCCCCOC(=O)CCCCCCCCC(=O)OCCCCCCCC`, the Potency entry is “inactive”. The result for `C=Cc1ccccc1` reads “inactive”; that for `CC(=O)OC(C)OC(C)=O`, “inactive”; that for `O=C1CCCc2ccccc21`, “inactive”. For `CN1CCN(C2=Nc3ccccc3Oc3ccc(Cl)cc32)CC1` the value was “inactive”; for `O=C(O)CN(CCN(CC(=O)O)CC(=O)O)CCN(CC(=O)O)CC(=O)O`, “inactive”; for `O=C(O)C(=O)Cc1c[nH]c2ccccc12`, “inactive”. `CO[Si](C)(C)OC`: the Potency result was “inactive”. As to `CCC(=O)O[C@]1(C(=O)SCF)[C@H](C)C[C@H]2[C@@H]3C[C@H](F)C4=CC(=O)C=C[C@]4(C)[C@@]3(F)[C@@H](O)C[C@@]21C`, the Potency result was “inactive”. For `COc1ccc(Nc2ccc(OC)cc2)cc1` the value was “inactive”. Take `Cc1ccsc1C(=CCCN1CCC[C@@H](C(=O)O)C1)c1sccc1C`: the Potency entry was “inactive”. For `CC(C)CC(=O)OCc1ccccc1` the value was “inactive”; for `Cc1nc(-c2ccccn2)ncc1C(=O)Nn1cc(C)c2cc(F)ccc21`, “inactive”. The result for `CCOC(=O)C1CC(=O)C(=C(O)C2CC2)C(=O)C1` (stereo not given) reads “inactive”; that for `CCCCCCOc1ccc(N)cc1`, “inactive”.

As to `N#Cc1ccc(C(c2ccc(C#N)cc2)n2cncn2)cc1`, the Potency entry was “inactive”.

Take `CC1(C)S[C@@H]2[C@H](NC(=O)C(C(=O)O)c3ccccc3)C(=O)N2[C@H]1C(=O)O` (stereo not given in full): the Potency result was “inactive”. For `CC(C)CCCCCCc1ccc(OCCOCCO)cc1` the value was “inactive”; for `O=C1CCN(c2ccccc2)N1`, “inactive”. For the compound `Cc1c(-c2ccccc2)oc2c(C(=O)OCCN3CCCCC3)cccc2c1=O`, the Potency result was “inactive”. For `O=C(O)c1cccc(Cl)c1Cl` the value was “inactive”; for `CC/C=C\CCOC(=O)C(C)C`, “inactive”; for `COC(=O)c1ccc2cc(C(=O)OC)ccc2c1`, “inactive”. For `FC(F)(F)c1ccccc1` the value was “inactive”; for `O=[N+]([O-])c1nccn1CO[C@@H](CO)[C@H](O)CO`, “inactive”.
